# Records with an inconclusive call do not appear. Calls of active or inactive are those of the source. The call rests on the fitted dose curve; in most records, active means well fitted curve in the direction sought with a large enough effect; inconclusive means small, poorly fitted or top-dose-only effect, or another doubt; inactive means no such curve, though single readings can be large; an effect the other way counts as inactive or inconclusive.
# Test: qHTS of pediatric cancer cell lines to identify multiple opportunities for drug repurposing: Primary screen for control Hh wild type fibroblast cells (AID 1347106);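 further: a drop in luminescence marks cytotoxicity and a rise apparent proliferation; nearly all actives have a fitted effect of over 55% in size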
# Conditions: Hh wild-type fibroblast viability, CellTiter-Glo luminescence, 48 h; series mostly up to 46 µM
# Summary of the method: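 Viability after 48 h compound treatment at 37C, 500-1,000 cells/well, read as ATP luminescence with CellTiter-Glo. Primary screens used 11-point (MIPE, 0.78 nM-46 µM) or 8-point (NPC, 0.59 nM-46 µM) final concentrations; follow-up screens used 11-point dilutions.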
row,SMILES,outcome
1,CC(=O)OCC1=C(C(=O)O)N2C(=O)[C@@H](N)[C@H]2SC1,inactive
2,C[C@]12CCC(=O)C=C1CC[C@@H]1[C@H]3CC[C@](C)(O)[C@@]3(C)CC[C@@H]12,inactive
3,CCN[C@H](C)Cc1cccc(C(F)(F)F)c1,inactive
4,C[C@]12CCC(=O)C=C1CC[C@@H]1[C@@H]2CC[C@@]2(C)[C@H]1CC[C@]2(C)O,inactive
5,C[N+]1(CCF)[C@@H]2CC[C@H]1CC(OC(=O)C(O)(c1ccccc1)c1ccccc1)C2 (some centres undefined),inactive
6,O=c1[nH]oc2c1CCNC2,inactive
7,C[C@]12CC[C@H]3[C@@H](CCC4=CC(=O)CC[C@@H]43)[C@@H]1CC[C@@H]2OC(=O)CCC1CCCCC1,inactive
8,Nc1nc(N)nc(NC2CC2)n1,inactive
9,CCOP(=S)(OCC)Oc1ccc2c(C)c(Cl)c(=O)oc2c1,inactive
10,C[C@]12CCC(=O)C=C1CC[C@@H]1[C@@H]2CC[C@]2(C)C(=O)CC[C@@H]12,inactive
11,O=C1CN=C(c2ccccc2)c2cc([N+](=O)[O-])ccc2N1,inactive
12,C[C@]12CC[C@@H]3c4ccc(OC(=O)N(CCCl)CCCl)cc4CC[C@H]3[C@@H]1CC[C@@H]2O,inactive
13,C[C@]12CC[C@H]3[C@@H](CC[C@@]45O[C@H]4C(O)=C(C#N)C[C@]35C)[C@H]1CC[C@H]2O,inactive
14,O=C1c2ccccc2C(=O)c2ccccc21,inactive
15,O=C(N/N=C/c1ccc([N+](=O)[O-])o1)c1cc([N+](=O)[O-])cc([N+](=O)[O-])c1O,inactive
16,CC(NC(C)(C)C)C(=O)c1cccc(Cl)c1 (centres undefined),inactive
17,CC(=O)NC1CCSC1=O (centres undefined),inactive
18,CCC(CC)(CNC(=O)CCCO)c1cccc(OC)c1,inactive
19,COc1ccc2c3c1O[C@H]1[C@H](O)CC[C@H]4[C@@H](C2)N(C)CC[C@@]341,inactive

row,SMILES,outcome
1,CNCC(=O)c1ccc(O)c(O)c1,inactive
2,COc1cccc([C@@]2(O)CCCC[C@@H]2CN(C)C)c1,inactive
3,CCCOC(=O)c1cncn1C(C)c1ccccc1 (centres undefined),inactive
4,c1ccc(CN2CCNCC2)cc1,inactive
5,C[C@@H](N)[C@@H](O)c1ccccc1,inactive
6,O=C(O)CCCc1ccc(N(CCCl)CCCl)cc1,inactive
7,CC(C)c1c(CN(C)C(C)Cc2ccccc2)n(C)n(-c2ccccc2)c1=O (centres undefined),inactive
8,CCCCCCCCCC(=O)O[C@H]1CC[C@H]2[C@@H]3CCC4=CC(=O)CC[C@@H]4[C@H]3CC[C@]12C,inactive
9,CN1C(=O)COc2c(C(=O)NC3CN4CCC3CC4)cc(Cl)cc21 (centres undefined),inactive
10,CN1C(=O)NC(=O)C(C)(C2=CCCCC2)C1=O (centres undefined),inactive
11,CCCN(CCC)C(=O)Cc1c(-c2ccc(Cl)cc2)nc2ccc(Cl)cn12,inactive
12,NCCc1ccc(O)cc1,inactive
13,COC(=O)C(Cl)C(=O)OC,inactive
14,C=C(C)[C@H]1CN[C@H](C(=O)O)[C@H]1CC(=O)O,inactive
15,O=[N+]([O-])O[C@H]1CO[C@H]2[C@@H]1OC[C@H]2O[N+](=O)[O-],inactive
16,O=P1(N(CCCl)CCCl)NCCCO1 (centres undefined),inactive
17,CCC1(c2ccccc2)C(=O)N(COC)C(=O)N(COC)C1=O,inactive
18,C=CCC1([C@H](C)CCC)C(=O)NC(=O)NC1=O,inactive

# Test: qHTS of pediatric cancer cell lines to identify multiple opportunities for drug repurposing: Primary screen for Rh30 cells (AID 1347107); further: nearly all actives have a fitted effect of over 75% in size
# Conditions: Rh30 rhabdomyosarcoma viability, CellTiter-Glo luminescence, 48 h; series mostly up to 46 µM
# Summary of the method: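 Cells (500-1,000/well) rested 5 h, then received compounds for 48 h; metabolically active cells were measured by CellTiter-Glo luminescence. Final concentrations spanned up to 46 µM (MIPE, 11-point) or 0.59 nM-46 µM (NPC, 8-point) in primary screens, 11-point in follow-ups.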
row,SMILES,outcome
1,CC(=O)OCC1=C(C(=O)O)N2C(=O)[C@@H](N)[C@H]2SC1,inactive
2,CCN[C@H](C)Cc1cccc(C(F)(F)F)c1,inactive
3,C[C@]12CCC(=O)C=C1CC[C@@H]1[C@@H]2CC[C@@]2(C)[C@H]1CC[C@]2(C)O,inactive
4,C[N+]1(CCF)[C@@H]2CC[C@H]1CC(OC(=O)C(O)(c1ccccc1)c1ccccc1)C2 (some centres undefined),inactive
5,O=c1[nH]oc2c1CCNC2,inactive
6,C[C@]12CC[C@H]3[C@@H](CCC4=CC(=O)CC[C@@H]43)[C@@H]1CC[C@@H]2OC(=O)CCC1CCCCC1,inactive
7,Nc1nc(N)nc(NC2CC2)n1,inactive
8,CCOP(=S)(OCC)Oc1ccc2c(C)c(Cl)c(=O)oc2c1,inactive
9,C[C@]12CCC(=O)C=C1CC[C@@H]1[C@@H]2CC[C@]2(C)C(=O)CC[C@@H]12,inactive
10,O=C1CN=C(c2ccccc2)c2cc([N+](=O)[O-])ccc2N1,inactive
11,C[C@]12CC[C@@H]3c4ccc(OC(=O)N(CCCl)CCCl)cc4CC[C@H]3[C@@H]1CC[C@@H]2O,inactive
12,O=C1c2ccccc2C(=O)c2ccccc21,inactive
13,O=C(N/N=C/c1ccc([N+](=O)[O-])o1)c1cc([N+](=O)[O-])cc([N+](=O)[O-])c1O,inactive
14,CC(NC(C)(C)C)C(=O)c1cccc(Cl)c1 (centres undefined),inactive
15,CC(=O)NC1CCSC1=O (centres undefined),inactive
16,CCC(CC)(CNC(=O)CCCO)c1cccc(OC)c1,inactive
17,COc1ccc2c3c1O[C@H]1[C@H](O)CC[C@H]4[C@@H](C2)N(C)CC[C@@]341,inactive
18,COc1cccc2c1C(=O)c1c(O)c3c(c(O)c1C2=O)C[C@@](O)(C(=O)CO)CC3OC1CC(N2CCOC(OC)C2)C(O)C(C)O1 (some centres undefined),inactive
19,CNCC(=O)c1ccc(O)c(O)c1,inactive

row,SMILES,outcome
1,COc1cccc([C@@]2(O)CCCC[C@@H]2CN(C)C)c1,inactive
2,CCCOC(=O)c1cncn1C(C)c1ccccc1 (centres undefined),inactive
3,c1ccc(CN2CCNCC2)cc1,inactive
4,COc1c2c(cc3c1OCO3)CCN(C)C2,inactive
5,C[C@@H](N)[C@@H](O)c1ccccc1,inactive
6,O=C(O)CCCc1ccc(N(CCCl)CCCl)cc1,inactive
7,CC(C)c1c(CN(C)C(C)Cc2ccccc2)n(C)n(-c2ccccc2)c1=O (centres undefined),inactive
8,CCCCCCCCCC(=O)O[C@H]1CC[C@H]2[C@@H]3CCC4=CC(=O)CC[C@@H]4[C@H]3CC[C@]12C,inactive
9,CN1C(=O)COc2c(C(=O)NC3CN4CCC3CC4)cc(Cl)cc21 (centres undefined),inactive
10,CN1C(=O)NC(=O)C(C)(C2=CCCCC2)C1=O (centres undefined),inactive
11,CCCN(CCC)C(=O)Cc1c(-c2ccc(Cl)cc2)nc2ccc(Cl)cn12,inactive
12,NCCc1ccc(O)cc1,inactive
13,COC(=O)C(Cl)C(=O)OC,inactive
14,C=C(C)[C@H]1CN[C@H](C(=O)O)[C@H]1CC(=O)O,inactive
15,O=[N+]([O-])O[C@H]1CO[C@H]2[C@@H]1OC[C@H]2O[N+](=O)[O-],inactive
16,O=P1(N(CCCl)CCCl)NCCCO1 (centres undefined),inactive
17,CCC1(c2ccccc2)C(=O)N(COC)C(=O)N(COC)C1=O,inactive
18,C=CCC1([C@H](C)CCC)C(=O)NC(=O)NC1=O,inactive

# Reference: PubChem BioAssay (NCATS)
